Measurements taken from paper PMC7862700, “An all-to-all approach to the identification of sequence-specific readers for epigenetic DNA modifications on cytosine”.

Assays:
Experiment in all cases: DAPPL (digital affinity profiling via proximity ligation, sequencing); 10 mM Tris-HCl pH 7.5, 50 mM NaCl, 1 mM DTT, 4% glycerol, room temperature, 30 min; GST-TFs on glutathione beads, 16-mer random dsDNA library, 0.1% formaldehyde crosslink after washing; high values mean tight binding
[1] = target: T1, FLI1 (Homo sapiens, UniProt Q01543 1-452); details: protein: recombinant; tags: N-terminal GST; dsDNA, one strand shown
T1 sequence: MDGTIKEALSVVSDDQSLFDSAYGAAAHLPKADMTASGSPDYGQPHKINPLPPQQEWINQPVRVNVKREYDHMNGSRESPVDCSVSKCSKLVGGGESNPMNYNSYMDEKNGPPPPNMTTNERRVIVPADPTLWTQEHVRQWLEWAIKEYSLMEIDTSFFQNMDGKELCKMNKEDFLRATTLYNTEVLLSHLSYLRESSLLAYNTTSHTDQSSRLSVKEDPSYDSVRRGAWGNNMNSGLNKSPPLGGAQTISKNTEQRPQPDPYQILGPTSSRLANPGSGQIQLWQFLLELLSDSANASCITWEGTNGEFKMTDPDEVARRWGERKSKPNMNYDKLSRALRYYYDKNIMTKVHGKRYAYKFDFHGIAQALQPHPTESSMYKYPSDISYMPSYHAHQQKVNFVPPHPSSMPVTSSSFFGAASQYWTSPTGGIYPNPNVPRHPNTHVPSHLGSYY
Summary of the method: (§1)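 Pools were built from human transcription factors expressed in yeast as GST fusions, captured on glutathione beads and DNA-barcoded, along with a tag-only sample. Incubation with 200 nmole of a 16-mer random double-stranded DNA library lasted 30 min at room temperature in Tris/NaCl/DTT/glycerol buffer, and was followed by washing, 0.1% formaldehyde crosslinking, proximity ligation, PCR amplification and Illumina NextSeq500 sequencing. Binding signal is the quotient of each hexamer's read frequency for a factor and its frequency for the tag-only sample.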

[2] = target: T2, ELK1 (Homo sapiens, UniProt P19419 1-428); details: protein: recombinant; tags: N-terminal GST; dsDNA, one strand shown
T2 sequence: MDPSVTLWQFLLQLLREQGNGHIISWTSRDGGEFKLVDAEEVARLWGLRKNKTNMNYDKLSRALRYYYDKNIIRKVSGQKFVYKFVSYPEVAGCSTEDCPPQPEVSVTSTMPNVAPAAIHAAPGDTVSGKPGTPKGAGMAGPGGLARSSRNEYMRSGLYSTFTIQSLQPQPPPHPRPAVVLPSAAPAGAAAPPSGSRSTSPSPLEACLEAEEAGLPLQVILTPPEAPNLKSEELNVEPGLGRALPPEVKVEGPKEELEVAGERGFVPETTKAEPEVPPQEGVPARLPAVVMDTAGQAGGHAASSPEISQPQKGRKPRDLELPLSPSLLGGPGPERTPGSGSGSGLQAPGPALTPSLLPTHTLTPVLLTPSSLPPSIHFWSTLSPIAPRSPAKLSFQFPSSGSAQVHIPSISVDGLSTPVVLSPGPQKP
Summary of the method: as §1

[3] = target: T3, GABPA (Homo sapiens, UniProt Q06546 1-454); details: protein: recombinant; tags: N-terminal GST; dsDNA, one strand shown
T3 sequence: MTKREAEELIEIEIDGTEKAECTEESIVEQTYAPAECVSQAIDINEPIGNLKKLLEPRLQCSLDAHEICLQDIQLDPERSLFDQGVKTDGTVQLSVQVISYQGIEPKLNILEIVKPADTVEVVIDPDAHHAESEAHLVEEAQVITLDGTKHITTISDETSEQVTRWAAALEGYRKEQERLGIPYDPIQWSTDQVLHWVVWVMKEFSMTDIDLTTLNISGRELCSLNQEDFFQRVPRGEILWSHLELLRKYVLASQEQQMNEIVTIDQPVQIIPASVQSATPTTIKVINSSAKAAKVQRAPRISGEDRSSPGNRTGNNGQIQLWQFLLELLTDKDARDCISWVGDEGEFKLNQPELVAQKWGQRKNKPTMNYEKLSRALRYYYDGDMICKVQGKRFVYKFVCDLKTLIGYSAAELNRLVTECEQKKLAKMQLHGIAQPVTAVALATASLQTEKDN
Summary of the method: as §1

[4] = target: T4, ERG (Homo sapiens, UniProt P11308 1-479); details: protein: recombinant; tags: N-terminal GST; dsDNA, one strand shown
T4 sequence: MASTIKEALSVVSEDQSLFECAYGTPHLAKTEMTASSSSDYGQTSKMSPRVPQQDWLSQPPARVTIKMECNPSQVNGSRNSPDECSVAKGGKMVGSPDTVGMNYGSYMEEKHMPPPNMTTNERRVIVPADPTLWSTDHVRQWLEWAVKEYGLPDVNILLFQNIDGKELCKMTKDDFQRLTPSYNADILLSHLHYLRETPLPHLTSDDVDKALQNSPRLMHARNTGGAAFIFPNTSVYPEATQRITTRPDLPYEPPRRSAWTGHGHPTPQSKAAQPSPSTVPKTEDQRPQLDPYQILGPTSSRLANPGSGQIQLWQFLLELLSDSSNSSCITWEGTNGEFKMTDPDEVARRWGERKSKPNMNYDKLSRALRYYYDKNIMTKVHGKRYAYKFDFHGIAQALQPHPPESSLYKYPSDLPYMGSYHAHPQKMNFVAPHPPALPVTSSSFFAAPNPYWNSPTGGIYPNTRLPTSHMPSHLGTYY
Summary of the method: as §1

[5] = target: ELF1 (Homo sapiens, UniProt P32519 1-619); details: protein: recombinant; tags: N-terminal GST; dsDNA, one strand shown
Summary of the method: as §1

[6] = target: T5, EHF (Homo sapiens, UniProt Q9NZC4 1-300); details: protein: recombinant; tags: N-terminal GST; dsDNA, one strand shown
T5 sequence: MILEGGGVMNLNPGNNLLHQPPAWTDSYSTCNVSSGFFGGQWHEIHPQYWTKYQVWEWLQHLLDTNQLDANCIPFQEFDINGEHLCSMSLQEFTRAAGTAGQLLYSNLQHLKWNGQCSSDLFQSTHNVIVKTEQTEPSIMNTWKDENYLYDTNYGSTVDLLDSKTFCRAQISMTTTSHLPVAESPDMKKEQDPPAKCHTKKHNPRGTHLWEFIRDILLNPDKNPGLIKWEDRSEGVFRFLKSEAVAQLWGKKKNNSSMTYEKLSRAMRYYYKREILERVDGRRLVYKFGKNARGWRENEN
Summary of the method: as §1

[7] = target: SPI1 (Homo sapiens, UniProt P17947 1-270); details: protein: recombinant; tags: N-terminal GST; dsDNA, one strand shown
Summary of the method: as §1

[8] = target: SPIB (Homo sapiens, UniProt Q01892 1-262); details: protein: recombinant; tags: N-terminal GST; dsDNA, one strand shown
Summary of the method: as §1

[9] = target: T6, ELK3 (Homo sapiens, UniProt P41970 1-407); details: protein: recombinant; tags: N-terminal GST; dsDNA, one strand shown
T6 sequence: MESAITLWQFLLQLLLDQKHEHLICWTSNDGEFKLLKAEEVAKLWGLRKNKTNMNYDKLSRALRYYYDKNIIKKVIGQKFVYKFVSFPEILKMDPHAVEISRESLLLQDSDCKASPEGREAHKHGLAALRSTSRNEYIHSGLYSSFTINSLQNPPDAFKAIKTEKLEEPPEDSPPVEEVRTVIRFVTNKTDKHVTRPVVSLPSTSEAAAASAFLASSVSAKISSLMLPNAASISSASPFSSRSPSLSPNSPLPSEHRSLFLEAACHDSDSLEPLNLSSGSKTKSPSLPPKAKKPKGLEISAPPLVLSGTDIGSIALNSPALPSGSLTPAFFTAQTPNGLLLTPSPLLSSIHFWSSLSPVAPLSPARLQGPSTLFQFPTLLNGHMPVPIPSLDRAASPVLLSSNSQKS
Summary of the method: as §1

[10] = target: T7, FEV (Homo sapiens, UniProt Q99581 1-238); details: protein: recombinant; tags: N-terminal GST; dsDNA, one strand shown
T7 sequence: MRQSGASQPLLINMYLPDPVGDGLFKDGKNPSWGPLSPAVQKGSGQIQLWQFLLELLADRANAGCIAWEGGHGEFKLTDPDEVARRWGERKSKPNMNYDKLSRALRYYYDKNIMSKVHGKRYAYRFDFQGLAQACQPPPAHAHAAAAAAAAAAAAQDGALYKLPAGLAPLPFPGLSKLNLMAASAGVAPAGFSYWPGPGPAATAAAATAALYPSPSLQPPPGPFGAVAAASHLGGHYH
Summary of the method: as §1

[11] = target: ETV5 (Homo sapiens, UniProt P41161 1-510); details: protein: recombinant; tags: N-terminal GST; dsDNA, one strand shown
Summary of the method: as §1

[12] = target: HSF1 (Homo sapiens, UniProt Q00613 1-529); details: protein: recombinant; tags: N-terminal GST; chain copies: 3; dsDNA, one strand shown
Summary of the method: as §1

[13] = target: T8, SPIC (Homo sapiens, UniProt Q8N5J4 1-248); details: protein: recombinant; tags: N-terminal GST; dsDNA, one strand shown
T8 sequence: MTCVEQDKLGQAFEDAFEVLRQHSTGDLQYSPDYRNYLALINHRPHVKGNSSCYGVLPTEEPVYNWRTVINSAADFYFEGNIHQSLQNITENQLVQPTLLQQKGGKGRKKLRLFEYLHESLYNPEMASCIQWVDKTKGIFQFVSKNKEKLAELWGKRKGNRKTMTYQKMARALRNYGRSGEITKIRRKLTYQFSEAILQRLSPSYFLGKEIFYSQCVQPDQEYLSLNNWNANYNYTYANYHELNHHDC
Summary of the method: as §1

[14] = target: ELF4 (Homo sapiens, UniProt Q99607 1-663); details: protein: recombinant; tags: N-terminal GST; dsDNA, one strand shown
Summary of the method: as §1

[15] = target: T9, ELK4 (Homo sapiens, UniProt P28324-2 1-405); details: protein: recombinant; tags: N-terminal GST; dsDNA, one strand shown
T9 sequence: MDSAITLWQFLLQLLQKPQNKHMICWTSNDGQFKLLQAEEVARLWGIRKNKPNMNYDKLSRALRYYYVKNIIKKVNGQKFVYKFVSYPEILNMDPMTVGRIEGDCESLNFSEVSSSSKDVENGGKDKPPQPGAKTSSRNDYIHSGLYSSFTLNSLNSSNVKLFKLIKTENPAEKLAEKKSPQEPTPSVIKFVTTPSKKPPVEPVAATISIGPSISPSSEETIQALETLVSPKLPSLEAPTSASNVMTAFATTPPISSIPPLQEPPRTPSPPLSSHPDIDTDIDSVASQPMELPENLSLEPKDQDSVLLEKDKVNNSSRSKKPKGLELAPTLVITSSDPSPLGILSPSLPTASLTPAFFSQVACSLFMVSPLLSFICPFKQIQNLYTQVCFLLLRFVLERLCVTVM
Summary of the method: as §1

[16] = target: T10, ETV2 (Homo sapiens, UniProt O00321 1-342); details: protein: recombinant; tags: N-terminal GST; dsDNA, one strand shown
T10 sequence: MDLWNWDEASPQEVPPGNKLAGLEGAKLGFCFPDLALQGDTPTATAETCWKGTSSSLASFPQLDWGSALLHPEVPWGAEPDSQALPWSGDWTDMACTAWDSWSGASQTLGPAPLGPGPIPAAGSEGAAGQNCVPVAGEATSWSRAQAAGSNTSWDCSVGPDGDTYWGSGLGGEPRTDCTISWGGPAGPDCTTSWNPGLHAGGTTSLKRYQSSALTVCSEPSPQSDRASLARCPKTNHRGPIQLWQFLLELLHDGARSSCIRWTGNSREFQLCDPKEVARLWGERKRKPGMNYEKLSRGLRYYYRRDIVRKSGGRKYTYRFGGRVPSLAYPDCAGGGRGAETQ
Summary of the method: as §1

[17] = target: T11, ELF3 (Homo sapiens, UniProt P78545 1-371); details: protein: recombinant; tags: N-terminal GST; dsDNA, one strand shown
T11 sequence: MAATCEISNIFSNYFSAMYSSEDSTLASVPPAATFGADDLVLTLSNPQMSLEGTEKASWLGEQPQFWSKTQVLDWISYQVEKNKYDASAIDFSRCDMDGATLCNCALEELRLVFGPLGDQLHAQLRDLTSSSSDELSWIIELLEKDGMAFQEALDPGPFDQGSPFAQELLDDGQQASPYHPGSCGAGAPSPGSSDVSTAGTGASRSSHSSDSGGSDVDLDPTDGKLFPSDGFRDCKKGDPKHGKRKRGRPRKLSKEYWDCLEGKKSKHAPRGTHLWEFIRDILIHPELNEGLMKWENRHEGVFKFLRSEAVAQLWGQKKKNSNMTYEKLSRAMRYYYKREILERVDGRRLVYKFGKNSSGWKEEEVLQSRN
Summary of the method: as §1

[18] = target: CRX (Homo sapiens, UniProt O43186 1-299); details: protein: recombinant; tags: N-terminal GST; dsDNA, one strand shown
Summary of the method: as §1

[19] = target: ETV1 (Homo sapiens, UniProt P50549 1-477); details: protein: recombinant; tags: N-terminal GST; dsDNA, one strand shown
Summary of the method: as §1

Chain of ELF1 (P32519 whole entry): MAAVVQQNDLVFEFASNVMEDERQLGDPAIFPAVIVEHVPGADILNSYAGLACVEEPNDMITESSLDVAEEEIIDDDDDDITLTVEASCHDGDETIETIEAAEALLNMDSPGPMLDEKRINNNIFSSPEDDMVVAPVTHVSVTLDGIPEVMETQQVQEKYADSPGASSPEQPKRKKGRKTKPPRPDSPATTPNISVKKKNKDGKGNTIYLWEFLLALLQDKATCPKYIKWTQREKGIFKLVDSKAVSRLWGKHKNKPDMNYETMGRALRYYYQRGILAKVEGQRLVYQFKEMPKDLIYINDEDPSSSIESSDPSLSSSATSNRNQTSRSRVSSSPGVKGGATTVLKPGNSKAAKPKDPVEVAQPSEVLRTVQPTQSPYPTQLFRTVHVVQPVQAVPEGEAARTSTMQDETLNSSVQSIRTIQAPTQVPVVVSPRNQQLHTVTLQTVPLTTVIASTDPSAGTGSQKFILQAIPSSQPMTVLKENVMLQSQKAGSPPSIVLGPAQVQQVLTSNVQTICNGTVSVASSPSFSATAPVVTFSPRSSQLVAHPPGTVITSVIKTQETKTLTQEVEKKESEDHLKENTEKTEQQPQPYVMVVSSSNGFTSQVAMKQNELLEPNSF
Chain of ETV5 (P41161 whole entry): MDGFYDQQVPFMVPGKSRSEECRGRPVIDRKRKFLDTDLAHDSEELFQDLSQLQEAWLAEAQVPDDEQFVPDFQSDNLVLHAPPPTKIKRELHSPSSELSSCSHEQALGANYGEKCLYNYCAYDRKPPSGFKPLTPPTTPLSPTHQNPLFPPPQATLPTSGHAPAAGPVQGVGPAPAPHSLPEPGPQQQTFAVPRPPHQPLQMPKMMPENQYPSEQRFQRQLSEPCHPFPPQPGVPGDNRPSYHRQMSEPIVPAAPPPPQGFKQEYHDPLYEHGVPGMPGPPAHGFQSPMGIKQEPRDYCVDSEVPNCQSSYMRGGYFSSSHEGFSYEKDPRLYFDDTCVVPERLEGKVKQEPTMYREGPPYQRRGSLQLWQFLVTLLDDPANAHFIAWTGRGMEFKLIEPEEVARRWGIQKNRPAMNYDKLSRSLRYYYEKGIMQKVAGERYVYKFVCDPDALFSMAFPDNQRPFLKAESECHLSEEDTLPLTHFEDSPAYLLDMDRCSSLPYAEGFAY
Chain of ELF4 (Q99607 whole entry): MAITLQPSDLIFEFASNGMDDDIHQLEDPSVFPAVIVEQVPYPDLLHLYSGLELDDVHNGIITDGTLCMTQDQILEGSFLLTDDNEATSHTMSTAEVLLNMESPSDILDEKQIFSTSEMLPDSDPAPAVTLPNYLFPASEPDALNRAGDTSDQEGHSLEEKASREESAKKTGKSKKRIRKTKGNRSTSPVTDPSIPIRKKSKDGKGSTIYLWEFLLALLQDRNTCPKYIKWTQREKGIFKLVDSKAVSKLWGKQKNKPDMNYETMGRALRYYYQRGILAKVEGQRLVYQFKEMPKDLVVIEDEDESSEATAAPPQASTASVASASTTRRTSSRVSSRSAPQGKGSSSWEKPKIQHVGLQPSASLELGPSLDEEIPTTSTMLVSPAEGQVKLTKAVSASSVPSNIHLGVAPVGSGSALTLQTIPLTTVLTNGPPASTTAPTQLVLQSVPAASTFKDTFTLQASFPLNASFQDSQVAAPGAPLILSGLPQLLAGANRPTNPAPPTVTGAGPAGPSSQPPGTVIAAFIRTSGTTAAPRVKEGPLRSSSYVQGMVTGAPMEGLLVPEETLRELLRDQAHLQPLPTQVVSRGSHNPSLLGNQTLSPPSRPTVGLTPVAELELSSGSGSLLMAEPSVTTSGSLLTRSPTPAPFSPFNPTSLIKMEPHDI
Chain of SPIB (Q01892 whole entry): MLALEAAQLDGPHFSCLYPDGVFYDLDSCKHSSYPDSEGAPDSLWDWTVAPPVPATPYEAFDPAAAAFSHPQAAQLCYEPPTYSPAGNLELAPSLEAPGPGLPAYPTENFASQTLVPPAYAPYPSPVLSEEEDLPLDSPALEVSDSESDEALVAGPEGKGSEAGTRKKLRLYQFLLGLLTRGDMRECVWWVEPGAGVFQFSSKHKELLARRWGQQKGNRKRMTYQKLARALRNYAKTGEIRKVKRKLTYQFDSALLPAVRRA
Chain of CRX (O43186 whole entry): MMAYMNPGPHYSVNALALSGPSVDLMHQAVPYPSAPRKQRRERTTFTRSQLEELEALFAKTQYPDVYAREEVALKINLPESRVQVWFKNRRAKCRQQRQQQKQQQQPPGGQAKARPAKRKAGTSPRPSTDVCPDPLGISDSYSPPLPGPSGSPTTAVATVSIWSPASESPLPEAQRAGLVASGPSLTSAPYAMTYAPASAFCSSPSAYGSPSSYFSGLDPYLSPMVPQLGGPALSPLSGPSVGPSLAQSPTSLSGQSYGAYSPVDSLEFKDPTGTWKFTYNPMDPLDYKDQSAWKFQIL
Chain of ETV1 (P50549 whole entry): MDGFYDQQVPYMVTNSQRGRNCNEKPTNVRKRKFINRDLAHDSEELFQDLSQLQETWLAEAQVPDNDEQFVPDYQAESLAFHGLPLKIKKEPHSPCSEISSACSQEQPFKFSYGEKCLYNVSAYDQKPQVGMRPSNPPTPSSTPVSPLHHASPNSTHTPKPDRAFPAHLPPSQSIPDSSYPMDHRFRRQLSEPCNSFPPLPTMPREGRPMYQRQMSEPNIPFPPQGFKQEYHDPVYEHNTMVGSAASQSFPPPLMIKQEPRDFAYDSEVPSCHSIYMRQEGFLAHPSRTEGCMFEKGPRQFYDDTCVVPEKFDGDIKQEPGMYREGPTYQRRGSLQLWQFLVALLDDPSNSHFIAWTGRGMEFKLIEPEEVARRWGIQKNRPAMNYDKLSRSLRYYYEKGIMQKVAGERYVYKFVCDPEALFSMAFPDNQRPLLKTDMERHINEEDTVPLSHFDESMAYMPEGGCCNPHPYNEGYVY
Chain of HSF1 (Q00613 whole entry): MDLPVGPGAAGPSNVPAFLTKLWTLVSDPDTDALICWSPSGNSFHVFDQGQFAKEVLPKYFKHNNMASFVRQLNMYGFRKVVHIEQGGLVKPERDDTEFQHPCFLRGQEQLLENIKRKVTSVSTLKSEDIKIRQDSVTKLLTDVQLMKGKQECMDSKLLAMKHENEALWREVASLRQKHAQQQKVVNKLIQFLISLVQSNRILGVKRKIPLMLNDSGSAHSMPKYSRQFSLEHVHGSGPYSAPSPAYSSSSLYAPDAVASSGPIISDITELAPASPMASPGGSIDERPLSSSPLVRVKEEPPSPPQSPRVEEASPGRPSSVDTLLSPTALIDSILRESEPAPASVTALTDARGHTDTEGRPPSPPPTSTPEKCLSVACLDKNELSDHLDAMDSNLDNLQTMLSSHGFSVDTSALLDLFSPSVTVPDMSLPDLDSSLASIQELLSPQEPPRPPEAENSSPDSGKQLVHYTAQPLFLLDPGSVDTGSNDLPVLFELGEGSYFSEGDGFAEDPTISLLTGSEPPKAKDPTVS

Which results are given for TATACC?
binding signal [1]: 1.29 fold enrichment (6-mer frequency, TF over GST control); binding signal [2]: 1.31 fold enrichment (6-mer frequency, TF over GST control); binding signal [3]: 1.18 fold enrichment (6-mer frequency, TF over GST control); binding signal [4]: 1.2 fold enrichment (6-mer frequency, TF over GST control); binding signal [5]: 1.18 fold enrichment (6-mer frequency, TF over GST control); binding signal [6]: 1.21 fold enrichment (6-mer frequency, TF over GST control); binding signal [7]: 1.05 fold enrichment (6-mer frequency, TF over GST control); binding signal [8]: 1.27 fold enrichment (6-mer frequency, TF over GST control); binding signal [9]: 1.16 fold enrichment (6-mer frequency, TF over GST control); binding signal [10]: 1.23 fold enrichment (6-mer frequency, TF over GST control); binding signal [11]: 1.09 fold enrichment (6-mer frequency, TF over GST control); binding signal [12]: 1.1 fold enrichment (6-mer frequency, TF over GST control); binding signal [13]: 1.14 fold enrichment (6-mer frequency, TF over GST control); binding signal [14]: 1.21 fold enrichment (6-mer frequency, TF over GST control); binding signal [15]: 1.22 fold enrichment (6-mer frequency, TF over GST control); binding signal [16]: 1.15 fold enrichment (6-mer frequency, TF over GST control); binding signal [17]: 1.12 fold enrichment (6-mer frequency, TF over GST control); binding signal [18]: 1.26 fold enrichment (6-mer frequency, TF over GST control); binding signal [19]: 1.31 fold enrichment (6-mer frequency, TF over GST control)
